Source: PubChem BioAssay AID485313 (National Center for Advancing Translational Sciences (NCATS), 2010)
Among all 320,000 compounds or so, about 7,600 (2.4%) were called active. Roughly 3% stayed inconclusive and do not appear here. The sample holds actives, similar compounds and a random draw of the others, so the mix is not that of the screen. Unmarked numbers belong to inactive results. Calls come from the whole dose curve; as a rule, active = well fitted activation curve with a large enough effect; inconclusive = small, poorly fitted or top-dose-only effect; inactive = no such curve, though single readings can be large or run the other way.

experiment: qHTS Assay for NPC1 Promoter Activators; conditions: Huh7 NPC1 promoter luciferase reporter, 24 h; series mostly up to 9.22 µM; activation: at the top concentration; note: nearly all actives have a fitted effect of over 60% in size;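 for activation: reporter is driven by a mutant NPC1 promoter; % of control where 0% means no effect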
Procedure, shortened: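 Compounds in DMSO were transferred onto Huh7 NPC1-luciferase reporter cells pre-incubated 2 h; after 24 h at 37 °C, Amplite reagent was dispensed and luminescence recorded 10 min later.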
Potency is the fitted concentration of half-maximal effect.

Row | SMILES | activation [%] | Potency
1 | O=C(Nc1cccc2cccnc12)c1cccc(Cl)c1 | 18.6 | –
2 | CC(NC(=O)Nc1ccc2c(c1)OCO2)c1ccncc1 (stereo not drawn) | 0.67 | –
3 | COc1ccc(OCCCC(=O)Nc2cccc(S(=O)(=O)N3CCCCCC3)c2)cc1 | 4.23 | –
4 | CCN(CC)S(=O)(=O)c1ccc(CNC(=O)CN2C(=O)NC3(CCc4ccccc43)C2=O)cc1 (stereo not drawn) | -1.9 | –
5 | Cc1nc(C)c(-c2csc(NCCc3ccccc3)n2)s1 | 6.54 | –
6 | COC(=O)CNS(=O)(=O)c1ccc(OC)cc1 | -0.291 | –
7 | CC(C)C(=O)Nc1cccc(C(=O)Nc2ccc3c(c2)OCO3)c1 | – | 2.82 µM (active)
8 | COc1ccc(NC(=O)COC(=O)c2n[nH]c3ccccc23)c(OC)c1 | 1.11 | –
9 | Nc1ncc(-c2cc3ccccc3oc2=O)s1 | – | 2.51 µM (active)
10 | O=C(Nc1nc(-c2ccc(-c3ccccc3)cc2)cs1)c1cnccn1 | 7.86 | –
11 | CCN(CC(=O)Nc1cc(Cl)ccc1C)C(=O)CSCc1ccccc1 | -2.25 | –
12 | CC1CCCCC12NC(=O)N(CC(=O)OCC(=O)NCc1ccc(F)cc1)C2=O (stereo not drawn) | -3.63 | –
13 | CC(=O)Nc1ccc(S(=O)(=O)N2CCn3cccc3C2C)cc1 (stereo not drawn) | 13.9 | –
14 | CC(=NCc1ccco1)C1=C(O)c2ccccc2C1=O | 8.33 | –
15 | COc1ccc(-c2sc3ccc(OC)cc3c2C#Cc2ccccn2)cc1 | 22 | –
16 | COc1ccc(NC(=O)CSc2nc3ccccc3c(=O)n2C)cc1 | -9.03 | –
17 | Cc1ccc(SCCC(=O)NC(C(C)C)C(C)C)cc1 | -0.84 | –
18 | COc1ccc(Cl)cc1NC(=O)CN(C)C(=O)c1ccc2n[nH]nc2c1 | -2.57 | –
19 | C=CCn1c(C)cc(C2=NNC(=NCC)SC2)c1C | -28.2 | –
20 | COc1ccc(-c2nn(-c3ccccc3)cc2/C=C\C(=O)Nc2ccc(C(=O)O)cc2)cc1 | -2.75 | –
21 | Cc1ccc(NC(=O)CCCNC(=O)c2ccc(Cl)cc2)cc1S(=O)(=O)N1CCCCC1 | -1.66 | –
22 | CCCn1c(NC(=O)C23CC4CC(CC(O)(C4)C2)C3)nc2ccccc21 | -4.67 | –
23 | Cn1c(=O)c(C(=O)Nc2ncccn2)c(O)c2ccccc21 | – | 2.82 µM (active)

Row | SMILES | activation [%] | Potency
24 | N#Cc1ccc(CSc2nnc3ccccn23)cc1 | 0.241 | –
25 | CCOc1ccc(OCc2cccc(C(=O)N(CC)CC)c2)cc1 | – | 0.251 µM (active)
26 | COc1ccc(-c2nnc3ccc(SCc4ccccc4)nn23)cc1 | 2.4 | –
27 | Nc1ccc(-c2sc(N)nc2-c2ccccc2)cc1 | 1.72 | –
28 | COc1ccccc1CNC(=O)COC(=O)CNS(=O)(=O)c1ccc(NC(C)=O)cc1 | -1.15 | –
29 | Cc1cccc(-c2oc3ccc(-c4ccc5c(c4)OCO5)cc3c2C#Cc2cncn2C)c1 | 16.6 | –
30 | COc1cccc(CC(=O)Nc2ccc(-c3csc(C)n3)cc2)c1 | 1.47 | –
31 | O=C(CNC(=O)c1ccccc1F)c1ccc(Br)cc1 | – | 0.398 µM (active)
32 | COC(=O)c1ccc(C23CC4(C2)[C@H](CN(Cc2cccnc2)[C@@H]4c2ccccc2)C3c2ccc(Cl)nc2)cc1 (stereo partly drawn) | -3.01 | –
33 | C[C@H](NC(=O)c1ccccc1Cl)C(=O)OCC(=O)N1CCN(c2ccccc2)CC1 | -0.198 | –
34 | O=C(CCc1nc2sc3c(c2c(=O)[nH]1)CCCC3)NCC(=O)Nc1ccccc1Br | 0.897 | –
35 | Cc1cc2nc(SCCN3CCOCC3)[nH]c2cc1C | – | 3.98 µM (active)
36 | C/C(=N\NC(=O)OC(C)(C)C)c1ccc[nH]1 | – | 2.82 µM (active)
37 | Cc1onc(-c2ccccc2)c1C(=O)N1CCN(S(=O)(=O)c2ccccc2C(F)(F)F)CC1 | -1.13 | –
38 | O=C(NCc1ccccc1CN1CCCC1)c1cccc(S(=O)(=O)Nc2ccc(F)cc2)c1 | -2.83 | –
39 | Cc1ccc(-c2noc(CSc3nnc(-c4cccs4)n3C)n2)cc1 | 6.05 | –
40 | Cc1ccc(NC(=O)c2cccc(S(=O)(=O)N3CCCc4ccccc43)c2)nc1 | -4.1 | –
41 | O=C(NCCCNC(=O)c1ccccc1Cl)c1cnccn1 | -0.803 | –
42 | O=C1C=C(c2cccc(Br)c2)C[C@@H](c2ccc(F)cc2)C1 | -2.81 | –
43 | COc1cccc(C2=CC(=O)C[C@H](c3ccc(F)cc3)C2)c1OC | -8.4 | –
44 | CSCC[C@H](NC(=O)OC(C)(C)C)C(=O)N/N=C/c1cc2ccc(C)cc2nc1Cl | -1.66 | –
45 | COc1ccc(CCCc2nnc(SCc3nc4ccccc4c(=O)[nH]3)n2C)cc1 | -4.67 | –
46 | Cn1c(N)c(C(=O)COC(=O)/C=C/c2cccc(C(F)(F)F)c2)c(=O)n(C)c1=O | 0.0298 | –

Row | SMILES | activation [%] | Potency
47 | COc1ccc(-c2nc(-c3ccccc3)no2)c(OC)c1 | – | 3.55 µM (active)
48 | CC(C)c1ccc(NC(=O)COC(=O)c2ccc(CN3CCCC3=O)cc2)cc1 | 1.59 | –
49 | COc1ccc([C@H]2CC(=O)C=C(c3ccc(CO)cc3)C2)cc1 | 0.356 | –
50 | COc1ccccc1OCCOc1ccc(/C=N/n2cnnc2)cc1 | -0.813 | –
51 | COc1ccc(Nc2ncc(F)c(N3CCOCC3)n2)cc1 | – | 1.26 µM (active)
52 | COc1cccc(NC(=O)CN(C)C(=O)/C=C/c2cn(-c3ccccc3)nc2-c2cccs2)c1 | -2.2 | –
53 | CC(C(=O)Nc1ccc(S(=O)(=O)N2CCCC2)cc1)N(C)Cc1ccc(F)cc1 (stereo not drawn) | -1.43 | –
54 | Nc1ccc(-c2nnc(-c3ccccc3)o2)cc1 | – | 3.16 µM (active)
55 | O=c1c2ccccc2ccc2ccc(P(=O)(O)O)cc12 | -2.15 | –
56 | Cc1ccc(NC(=O)c2csc3c2CCCC3)cc1 | – | 2.82 µM (active)
57 | COc1ccc(-c2cc3ncccc3cn2)cc1 | – | 2.24 µM (active)
58 | Nc1cc(N)nc(SCC(=O)Nc2cccc(S(=O)(=O)N3CCCCC3)c2)n1 | 0.484 | –
59 | COC(=O)CSc1nnc(-c2cccnc2)o1 | -4.03 | –
60 | O=C(Nc1cccc(C(=O)NC2CC2)c1)c1ccc(F)c(S(=O)(=O)N2CCOCC2)c1 | -1.39 | –
61 | O=C(Nc1ccc2oc(-c3ccc4ccccc4c3)nc2c1)c1cccs1 | – | 0.891 µM (active)
62 | CC(NCc1ccccc1OC1CCCC1)c1ccccc1 (stereo not drawn) | -1.56 | –
63 | Cc1occc1-c1nnc(SCC(=O)NC2(C#N)CCCC2)n1C | -2.37 | –
64 | O=C(NCCC1=CCCCC1)c1ccc(-n2cncn2)cc1 | – | 3.55 µM (active)
65 | COc1ccc(S(=O)(=O)N2CCOCC2)cc1C(=O)Nc1nc2ccccc2s1 | -5.34 | –
66 | Cc1ccc(CNC(=O)c2cccc3c2C(=O)c2ccc(N4CCC(C)CC4)cc2S3(=O)=O)cc1 | 13.2 | –
67 | CC(C)CC(COCc1ccc(Cl)cc1)N1CCN(C(=O)c2ccc(C(F)(F)F)cc2)CCC1=O (stereo not drawn) | -5.4 | –
68 | CCOC(=O)c1cc2c(nc1NC(=S)Nc1ccccc1)CC(C)(CC)OC2 (stereo not drawn) | 0.619 | –
